Integrin act MD – activators of alpha7 integrin expression for muscular dystrophy; Potency, µM (top dose mostly 38.3 µM), without a hit: at the highest dose activation, most hits filed as activators; 350,000 tested, 0.064% active; alpha7betagal myoblasts, beta-gal FDG fluorescence, 48 h; AID 624291;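 also: 100% = response of the positive control SU9516; nearly all actives have a fitted effect of over 60% in size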
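alpha7betagal+/- myoblasts (passage 13, 250/well) treated 48 h at 37C with compounds at 1:260 dilution of DMSO stock. Lysed, then beta-galactosidase activity read as FDG fluorescence (ex 480/em 540) after 30 min, with pre-read for autofluorescence.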
Mito fusion yeast – inhibitors of mitochondrial division or activators of mitochondrial fusion; S. cerevisiae fusion-defective mutant growth rescue, CellTiterGlo 48 h; Potency, µM (titrated, usually from 46.1 µM), for inactives: at the top dose growth rescue (activation), hits mostly activators; 320,000 tested, 0.23% active; AID 485298; also: % of control where 0% means no effect; nearly all actives have a fitted effect of over 45% in size
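Luminescent cell viability in 1536-well qHTS format served as the measure of rescued growth in ts fusion-mutant S. cerevisiae cultured on non-fermentable YPEG for 48 hours at 37C.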
RORg inh – ROR gamma (mouse) transcription inhibition. P51450. Drosophila S2 Gal4-RORgamma UAS-luciferase reporter, 20 h. Potency, µM (top dose mostly 53.6 µM), inactives show top-dose activity change, negative = inhibition, most hits filed as inhibitors. 310,000 tested, 5.4% active. AID 2551; also: % is scaled to controls: 0 for no effect and ±100 for the full control effect; nearly all actives have a fitted effect of over 60% in size
Target sequence (P51450 whole entry, looked up, the tested form may be a part): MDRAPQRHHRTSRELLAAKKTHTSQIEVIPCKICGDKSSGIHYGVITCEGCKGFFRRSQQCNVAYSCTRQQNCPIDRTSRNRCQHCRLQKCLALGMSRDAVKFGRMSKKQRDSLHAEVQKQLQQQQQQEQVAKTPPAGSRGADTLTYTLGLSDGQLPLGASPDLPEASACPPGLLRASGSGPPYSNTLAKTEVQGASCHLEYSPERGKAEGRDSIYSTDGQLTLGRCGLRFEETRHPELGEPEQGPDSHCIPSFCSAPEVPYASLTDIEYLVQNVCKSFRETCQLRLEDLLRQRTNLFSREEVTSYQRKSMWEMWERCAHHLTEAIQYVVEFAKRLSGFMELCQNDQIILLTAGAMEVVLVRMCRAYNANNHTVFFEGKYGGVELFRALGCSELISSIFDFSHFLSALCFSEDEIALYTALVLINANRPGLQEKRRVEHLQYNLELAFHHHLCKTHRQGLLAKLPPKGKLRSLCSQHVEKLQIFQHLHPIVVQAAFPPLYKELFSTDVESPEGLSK
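Using a luciferase readout, inhibitors were identified by reduced reporter activity in Drosophila cells coexpressing a copper-inducible Gal4–ROR gamma fusion and UAS-driven Photinus luciferase, incubated 20 hr after 700 uM copper sulfate.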
uPA surface inh – cell surface uPA generation inhibition; AID 540303; cell surface uPA generation assay, qHTS; 330,000 tested, 0.31% active; Potency, µM (doses to about 38.3 µM), inactives show at the highest dose activity change, negative = inhibition, usual class: inhibitors; active = well fitted inhibition curve with a large enough effect; inconclusive = small, poorly fitted or top-dose-only effect; inactive = no such curve, though single readings can be large or run the other way; tested in mouse RAW 264.7 cells; also: % is scaled to controls: 0 for no effect and ±100 for the full control effect; nearly all actives have a fitted effect of over 55% in size
Chronic BCR inh – chronic active BCR signaling inhibition | ABC-DLBCL IkBa-CBG/CBR reporter, luminescence ratio, 4 h | Potency, µM (doses to about 46.1 µM), for the others: top-dose activity change, negative = inhibition, usual class: inhibitors | 340,000 tested, 0.05% active | AID 493014; active = well fitted inhibition curve with a large enough effect in the signal ratio, with a control signal flat, not every such curve was filed as active; inconclusive = small, poorly fitted or top-dose-only effect, or effect the other way, or a change in a side signal; the % refers to the signal ratio;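 also: plate controls were basal doxycycline-induced cells for no effect and cells given 10 µM MG132 for full effect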
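Doxycycline induced both beetle luciferases in TMD8 lymphoma cells; IKK-driven degradation limits the IkappaBalpha-fused green signal, while red luminescence normalises for cell number and nonspecific effects. Compounds tested up to 46 uM, 4 hrs.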
VP16 counter – counter-screen for ROR gamma inhibitors: Gal4-VP16 reporter; Drosophila S2 Gal4-VP16 UAS-luciferase, luminescence, 20 h; Potency, µM (highest dose often 53.6 µM), inactives show at the highest dose activity, negative = inhibition, hits mostly inhibitors; 310,000 tested, 3.5% active; AID 2546;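 also: Gal4-VP16 expression switched on by copper sulfate through the metallothionein promoter; % is scaled to controls: 0 for no effect and ±100 for the full control effect; nearly all actives have a fitted effect of over 50% in size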
* = called active by the depositor; ? = inconclusive; · = no result shown; [ ] = another dose, or the depositor's remark. Only some compounds are listed: those with a hit (about 5.5% of all), similar ones and a draw of the others. Unless noted, calls follow the shape of the dose curve; as a rule, active = well fitted curve in the direction sought with a large enough effect; inconclusive = small, poorly fitted or top-dose-only effect, or another doubt; inactive = no such curve, though single readings can be large; an effect the other way counts as inactive or inconclusive. Potency is read from the fitted curve at half-maximal effect.

SMILES | Integrin act MD | Mito fusion yeast | RORg inh | uPA surface inh | Chronic BCR inh | VP16 counter
CCC(=O)NC(=S)NNC(=O)c1ccccc1[N+](=O)[O-] | 23% | -6% | 18µM* | 19% | 5% | -15%
CCCCn1c(C)cc2c(c1=O)[C@H]1O[C@](CCCCN3C(=O)c4ccccc4C3=O)(Cc3ccccc31)O2 | · | -1%[9.22 µM] | 4%[10 µM] | · | ? | -5%[10 µM]
CCOc1cccc(-c2c(C(=O)N/N=C/c3ccsc3)nnn2-c2nonc2N)c1 | 15% | -1% | 11µM* | 0% | ? | 25µM*
Cc1occc1-c1nc(-c2ccccn2)no1 | 16% | -3% | 13µM* | -5% | -13% | ?
COc1cccc(/C=N/NC(=O)CN2CC(c3ccccc3)CC2=O)c1O (stereo not given) | 7% | 3% | 0.56µM* | -4% | -10% | 1.3µM*
O=C1OC(O)C(C(Cl)Cl)=C1Cl (stereo not given) | · | · | 2.2µM* | · | · | 2.8µM*
FC(F)(F)c1cc(NC2CCCCC2)ccn1 | 8% | -1% | ? | 15% | ? | -9%
O=C(O)CNC(=S)N(Cc1cccs1)C1CCCCC1 | 4% | -10% | -1% | 1% | -3% | -9%
COc1ccc(C(=O)NC(=S)N2CCCCC2)cc1[N+](=O)[O-] | -2% | -5% | 0.89µM* | -4% | -4% | 1.3µM*
Cc1ccc(-n2cccc2C(=O)NS(=O)(=O)c2ccc(C)cc2)cc1 | 8% | 0% | 18% | 3% | 8% | 4%
O=C(CNC(=S)N(Cc1ccccc1)Cc1ccccc1F)NCCc1ccccc1 | -18% | 4% | 13µM* | 4% | 5% | -28%
O=C(NCC1CCCO1)c1ccc(N2CCCCC2)nc1 (stereo not given) | -12% | 0% | ? | 0% | -2% | 8%
C=CCOc1cccc(C(=O)Nc2ncn[nH]2)c1 | 0% | 4% | 22µM* | 7% | -1% | ?
CN(C)c1ccc(/C=N/NC(=O)c2sccc2-n2cccc2)cc1 | 17% | 0% | 11µM* | 2% | -13% | ?
CSc1ccccc1NC(=O)CN1C(=O)C2CC=CCC2C1=O (stereo not given) | 3% | 5% | · | 4% | 1% | ·
O=C(N/N=C/C=C/c1ccc([N+](=O)[O-])cc1)c1cccs1 | -1% | 5% | 4µM* | -3% | ? | ?
COc1cc(C2C=C(C34CC5CC(CC(C5)C3)C4)NC(=S)N2)cc(OC)c1OC (stereo not given) | 6% | 1% | 1µM* | -9% | -14% | 0.79µM*
COc1ccccc1NC(=S)NCc1ccc2c(c1)cc(C)n2C | -42% | ? | 5.6µM* | 0% | 5% | ?
CCOc1ccc2nc(N3C(=O)CNC3=S)sc2c1 | -44% | 16% | 1µM* | -11% | ? | 2.8µM*
CC1(C)SC(=S)N(/N=C/c2ccccc2)C1N(O)C(=O)Nc1ccc([N+](=O)[O-])cc1 (stereo not given) | -37% | 0% | ? | -1% | ? | 3.5µM*
CN(C)CCNc1ncnc2sc(-c3ccccc3)cc12 | 10µM* | -4% | 10% | -18% | ? | 1%
CC(=O)c1ccc(NC(=S)NCc2ccco2)cc1 | 3% | -3% | -10% | 2% | ? | 30%
Cc1c(Cl)cccc1N/C(SCC(=O)N1CCCCCC1)=C(/C#N)c1nc2ccccc2s1 | -61% | -2% | 8.9µM* | ? | ? | -23%
COc1cc2nc(SCC(=O)c3ccc(Br)cc3)n3nc(C)nc3c2cc1OC | -5% | 0% | 13µM* | 3% | -10% | ?
Cc1ccc(CNC(=O)[C@]2(C(F)(F)F)C[C@H](CCc3ccccc3)CCCO2)o1 | · | · | 5% | · | · | -11%
SMILES | Integrin act MD | Mito fusion yeast | RORg inh | uPA surface inh | Chronic BCR inh | VP16 counter
Cn1c(-c2csc(-c3cccc(C(F)(F)F)c3)n2)n[nH]c1=S | 0% | -35% | 4.5µM* | -3% | 0% | 0%
Cc1ccc(NC(=S)N/N=C/c2cccn2Cc2ccccc2F)cc1 | 4% | -8% | 0.35µM* | 7% | 1% | 1.1µM*
O=C(Nc1nnc(-c2ccncc2)o1)C1CCCCC1 | 9% | -2% | 10µM* | -2% | 0% | ?
CCC1Oc2ccc(C)cc2N(CC(=O)N2CCN(c3ccccc3OC)CC2)C1=O (stereo not given) | · | · | · | · | -5% | ·
Cc1ccc(-c2csc3n[nH]c(=S)n23)cc1 | -3% | 3% | 2.5µM* | 8% | 1% | 8.9µM*
COc1ccc(-n2c(C)c(C(C)=O)c3cc(OC(C)=O)ccc32)cc1 | 10µM* | -4% | -25% | 12% | 0% | -12%
COCCNC(=S)N/N=C/c1ccc(OCc2ccc(C(=O)OC)cc2)c(OC)c1 | 19% | -2% | 2.2µM* | 4% | -1% | 7.1µM*
Fc1ccc(-c2ccc3c(c2)C2CC3CCN2)cc1 (stereo not given) | 0% | · | · | ? | · | ·
S=C(NCCc1ccccc1)N/N=C/c1ccc(Cl)cc1 | -35% | -3% | ? | -2% | 3% | ?
CCN(C(=S)Nc1ccc(OC(F)F)cc1)C1CCCCC1 | -217% | 1% | ? | · | 5% | -9%
COc1ccc(-c2nc(Cn3c(SCc4ccc(C)cc4)nc4ccncc43)c(C)o2)cc1OC | 7% | 1% | -36% | 8.9µM* | ? | ?
COc1ccc(CCNC(=O)CSc2nnc(CNc3ccc(Cl)cc3)o2)cc1OC | ? | 0% | 15% | -2% | -18% | -10%
O=C(c1ccc(CSc2nc3ccncc3[nH]2)cc1)N1CCCCCC1 | -30% | 3% | 3% | -15% | 2% | ?
S=C(Nc1ccc(Cl)c(Cl)c1)NC1CCN(Cc2ccccc2)CC1 | -68% | 1% | ? | -13% | ? | 35µM*
COc1cc(NC(=S)Nc2cccc(C)n2)cc(OC)c1OC | 8% | -24% | 2.5µM* | -3% | 1% | 8.9µM*
CCOC(=O)N/N=C1/C[C@@H](O)[C@@H](O)[C@@H]2[C@@H]3C(=O)N(C(C)(C)C)C(=O)[C@H]3CC[C@H]12 | · | · | -11%[10 µM] | · | · | -1%[10 µM]
COc1ccc(NC(=O)n2ncc3c(C)cccc32)cc1OC | 10% | ? | 1.1µM* | ? | ? | ?
Oc1ccc(COC2CCCC2)c2cccnc12 | · | 3% | · | · | 7.3µM* | ·
O=C(NNc1nc2ccccc2nc1C(F)(F)F)c1ccccc1 | 0% | 1% | 7.9µM* | -5% | -8% | 16µM*

Screens: PubChem, National Center for Advancing Translational Sciences (NCATS)
